{"source": "ChEMBL document CHEMBL4303097", "about": "(2020)", "note": "Over roughly 1,500 compounds, “Inhibition index” has its median near 0.17; the highest 2% begin near 1.3. The entries come from a sample that favours the highest values as a whole.", "data": [{"tested_on": "SARS-CoV-2", "assay": "Inhibition of cell viability relative to arbidol control (inhibition index > 1 indicates higher activity) measured by fluorescence (OD590nm) in Vero E6 cells infected with SARS-CoV-2 (strain BavPat1) at MOI 0.002 after 72hrs", "assay_type": "functional, Chlorocebus sabaeus, Vero C1008", "values": [{"smiles": "CC(=O)OCC(=O)[C@@]12N=C(C)O[C@@H]1C[C@H]1[C@@H]3CCC4=CC(=O)C=C[C@]4(C)[C@H]3[C@@H](O)C[C@@]12C", "note": "[DEFLAZACORT]", "Inhibition index": 0.4333}, {"smiles": "CCOC(=O)O[C@]1(C(=O)OCCl)CC[C@H]2[C@@H]3CCC4=CC(=O)C=C[C@]4(C)[C@H]3[C@@H](O)C[C@@]21C", "note": "[LOTEPREDNOL ETABONATE]", "Inhibition index": 0.5857}, {"smiles": "COc1ccc(-c2noc(CC(=O)O)c2-c2ccc(OC)cc2)cc1", "note": "[MOFEZOLAC]", "Inhibition index": 0.1442}, {"smiles": "N[C@H]1CONC1=O", "note": "[LEVCYCLOSERINE]", "Inhibition index": 1.42}, {"smiles": "Nc1nc(/C(=C/CC(=O)O)C(=O)N[C@@H]2C(=O)N3C(C(=O)O)=CCS[C@H]23)cs1", "note": "[CEFTIBUTEN]", "Inhibition index": 0.07268}, {"smiles": "Cl.O=C(OCC(O)CO)c1ccccc1Nc1ccnc2cc(Cl)ccc12", "note": "(centres undefined)", "Inhibition index": 0.07624}, {"smiles": "C#CCN(C)[C@H](C)Cc1ccccc1.Cl", "note": "[SELEGILINE HYDROCHLORIDE]", "Inhibition index": 0.2358}, {"smiles": "COC(c1ccccc1)(c1ccccc1)C(Oc1nc(C)cc(C)n1)C(=O)O", "note": "(centres undefined)", "Inhibition index": 1.459}, {"smiles": "CC(=O)[C@H]1CC[C@H]2[C@@H]3C=CC4=CC(=O)CC[C@@]4(C)[C@@H]3CC[C@]12C", "note": "[DYDROGESTERONE]", "Inhibition index": 0.5447}, {"smiles": "COc1ccc(CC2c3cc(OC)c(OC)cc3CC[N+]2(C)CCC(=O)OCCCCCOC(=O)CC[N+]2(C)CCc3cc(OC)c(OC)cc3C2Cc2ccc(OC)c(OC)c2)cc1OC.O=S(=O)([O-])c1ccccc1.O=S(=O)([O-])c1ccccc1", "note": "(centres undefined) [ATRACURIUM BESYLATE]", "Inhibition index": 0.8693}, {"smiles": "Nc1c2ccccc2nc2ccccc12", "note": "[AMINACRINE]", "Inhibition index": -0.2464}, {"smiles": "CCCCOc1ccc(C(=O)CCN2CCCCC2)cc1.Cl", "note": "[DYCLONINE HYDROCHLORIDE]", "Inhibition index": 1.119}, {"smiles": "CC(O)C(=O)O.CCOc1ccc2nc3cc(N)ccc3c(N)c2c1", "Inhibition index": 0.4974}, {"smiles": "CCCCc1cc2ccccc2c(OCCN(C)C)n1.Cl", "note": "[DIMETHISOQUIN HYDROCHLORIDE]", "Inhibition index": -0.1351}, {"smiles": "C[C@]12CC[C@@H]3c4ccc(O)cc4CC[C@H]3[C@@H]1C[C@@H](O)[C@@H]2O", "note": "[ESTRIOL]", "Inhibition index": 0.6126}, {"smiles": "COc1cccc(N(C)C(=S)Oc2ccc3c(c2)CCCC3)n1", "note": "[LIRANAFTATE]", "Inhibition index": 0.6869}, {"smiles": "CN(C)CCOC(=O)C(c1ccccc1)C1(O)CCCC1.Cl", "note": "(centres undefined) [CYCLOPENTOLATE HYDROCHLORIDE]", "Inhibition index": 1.136}, {"smiles": "CC(=O)[C@H]1CC[C@H]2[C@@H]3CC=C4C[C@@H](O)CC[C@]4(C)[C@H]3CC[C@]12C", "note": "[PREGNENOLONE]", "Inhibition index": 1.659}, {"smiles": "CC(NCCc1ccc(O)cc1)C(O)c1ccc(O)cc1.Cl", "note": "(centres undefined) [RITODRINE HYDROCHLORIDE]", "Inhibition index": 0.3972}, {"smiles": "Cl.Nc1c2c(nc3ccccc13)CCCC2", "note": "[TACRINE HYDROCHLORIDE]", "Inhibition index": 1.442}, {"smiles": "CN[C@@H]1[C@H](O)[C@H](NC)[C@H]2O[C@@]3(O)C(=O)C[C@@H](C)O[C@H]3O[C@@H]2[C@H]1O.Cl.Cl", "Inhibition index": 0.1494}, {"smiles": "CCN1CCC[C@H]1CNC(=O)c1c(OC)ccc(Br)c1OC.Cl", "Inhibition index": 0.3465}, {"smiles": "CN1[C@@H]2CC[C@H]1C[C@@H](OC1c3ccccc3CCc3ccccc31)C2.O=C(O)CC(O)(CC(=O)O)C(=O)O", "note": "[DEPTROPINE CITRATE]", "Inhibition index": -0.3511}, {"smiles": "CC(C)(C)NC(=O)[C@H]1CC[C@H]2[C@@H]3CC[C@H]4NC(=O)C=C[C@]4(C)[C@H]3CC[C@]12C", "note": "[FINASTERIDE]", "Inhibition index": 0.2658}, {"smiles": "CC(COc1ccccc1)NC(C)C(O)c1ccc(O)cc1.Cl", "note": "(centres undefined) [ISOXSUPRINE HYDROCHLORIDE]", "Inhibition index": -0.02068}, {"smiles": "C[C@]12CC[C@H](O)C[C@@H]1CC[C@@H]1[C@@H]2CC[C@]2(C)C(=O)CC[C@@H]12", "note": "[EPIANDROSTERONE]", "Inhibition index": 1.075}, {"smiles": "CCSc1ccc2c(c1)N(CCCN1CCN(C)CC1)c1ccccc1S2.O=C(O)/C=C\\C(=O)O", "Inhibition index": -0.4349}, {"smiles": "Cl.N/C(=N\\C(=O)c1nc(Cl)c(N)nc1N)NCc1ccccc1", "note": "[BENZAMIL HYDROCHLORIDE]", "Inhibition index": -0.07365}, {"smiles": "CNC(=C[N+](=O)[O-])NCCSCc1ccc(CN(C)C)o1.Cl", "note": "[RANITIDINE HYDROCHLORIDE]", "Inhibition index": 0.09309}, {"smiles": "CCOC(=O)O[C@]1(C(=O)COC(=O)CC)CC[C@H]2[C@@H]3CCC4=CC(=O)C=C[C@]4(C)[C@H]3[C@@H](O)C[C@@]21C", "note": "[PREDNICARBATE]", "Inhibition index": 1.368}, {"smiles": "C[C@]12CCC(=O)C(O)=C1CC[C@@H]1[C@@H]2CC[C@]2(C)C(=O)CC[C@@H]12", "note": "[FORMESTANE]", "Inhibition index": 1.365}, {"smiles": "CC#C[C@]1(O)CC[C@H]2[C@@H]3CCC4=CC(=O)CCC4=C3[C@@H](c3ccc(N(C)C)cc3)C[C@@]21C", "note": "[MIFEPRISTONE]", "Inhibition index": 0.1807}, {"smiles": "C=CCc1ccccc1OCC(O)CNC(C)C.Cl", "note": "(centres undefined) [ALPRENOLOL HYDROCHLORIDE]", "Inhibition index": 0.02886}, {"smiles": "CC(C)=C/C(C)=N/Nc1nncc2ccccc12", "note": "[BUDRALAZINE]", "Inhibition index": 1.549}, {"smiles": "C=C1/C(=C\\C=C2/CCC[C@]3(C)[C@@H]([C@H](C)CCCC(C)C)CC[C@@H]23)C[C@@H](O)C[C@@H]1O", "note": "[ALFACALCIDOL]", "Inhibition index": -0.1396}, {"smiles": "CC1(C)S[C@@H]2[C@H](NC(=O)[C@@H](c3ccccc3)S(=O)(=O)O)C(=O)N2[C@H]1C(=O)O.[Na+].[Na+]", "Inhibition index": 0.4594}, {"smiles": "C#C[C@]1(O)CC[C@H]2[C@@H]3CCC4=CC(=O)CC[C@]4(C)[C@H]3CC[C@@]21C", "note": "[ETHISTERONE]", "Inhibition index": 0.1353}, {"smiles": "CC(=O)OCC(=O)[C@@]12OC3(CCCC3)O[C@@H]1C[C@H]1[C@@H]3CCC4=CC(=O)C=C[C@]4(C)[C@@]3(F)[C@@H](O)C[C@@]12C", "note": "[AMCINONIDE]", "Inhibition index": 0.9715}, {"smiles": "CC(=O)S[C@@H]1CC2=CC(=O)CC[C@]2(C)[C@H]2CC[C@@]3(C)[C@@H](CC[C@@]34CCC(=O)O4)[C@H]12", "note": "[SPIRONOLACTONE]", "Inhibition index": 0.4829}, {"smiles": "Cc1cc(/C=C/c2ccc3cc(N(C)C)ccc3[n+]2C)c(C)n1-c1ccccc1.Cc1cc(/C=C/c2ccc3cc(N(C)C)ccc3[n+]2C)c(C)n1-c1ccccc1.O=C([O-])c1cc2ccccc2c(Cc2c(O)c(C(=O)[O-])cc3ccccc23)c1O", "note": "[PYRVINIUM PAMOATE]", "Inhibition index": -0.3469}, {"smiles": "CNCC(O)c1ccc(O)c(O)c1.Cl", "note": "(centres undefined) [RACEPINEPHRINE HYDROCHLORIDE]", "Inhibition index": 0.3358}, {"smiles": "C[C@]12COC(=O)C[C@@H]1CC[C@@H]1[C@@H]2CC[C@@]2(C)[C@H]1CC[C@]2(C)O", "note": "[OXANDROLONE]", "Inhibition index": 0.1105}, {"smiles": "CC(C)(C)NC[C@H](O)COc1cccc2c1CCCC2=O.Cl", "note": "[LEVOBUNOLOL HYDROCHLORIDE]", "Inhibition index": 0.5259}, {"smiles": "CCC(=O)O[C@]1(C(=O)CCl)[C@@H](C)C[C@H]2[C@@H]3CCC4=CC(=O)C=C[C@]4(C)[C@@]3(F)[C@@H](O)C[C@@]21C", "note": "[CLOBETASOL PROPIONATE]", "Inhibition index": 0.2335}, {"smiles": "CCCC1O[C@@H]2C[C@H]3[C@@H]4CCC5=CC(=O)C=C[C@]5(C)[C@H]4[C@@H](O)C[C@]3(C)[C@]2(C(=O)CO)O1", "note": "(some centres undefined) [BUDESONIDE]", "Inhibition index": 0.726}, {"smiles": "CC(C)NCC(O)COc1ccc(CCOCC2CC2)cc1.Cl", "note": "(centres undefined) [BETAXOLOL HYDROCHLORIDE]", "Inhibition index": 0.6286}, {"smiles": "CC12CC3CC(C)(C1)CC(N)(C3)C2.Cl", "note": "[MEMANTINE HYDROCHLORIDE]", "Inhibition index": 0.5095}, {"smiles": "O.O=P(O)(O)C(O)(Cc1cccnc1)P(=O)(O)O", "Inhibition index": 0.3004}, {"smiles": "CN[C@H](CC(C)C)C(=O)N[C@H]1C(=O)N[C@@H](CC(N)=O)C(=O)N[C@H]2C(=O)N[C@H]3C(=O)N[C@H](C(=O)N[C@H](C(=O)O)c4cc(O)cc(O)c4-c4cc3ccc4O)[C@H](O)c3ccc(c(Cl)c3)Oc3cc2cc(c3O[C@@H]2O[C@H](CO)[C@@H](O)[C@H](O)[C@H]2O[C@H]2C[C@](C)(N)[C@H](O)[C@H](C)O2)Oc2ccc(cc2Cl)[C@H]1O.Cl", "Inhibition index": 0.05858}]}]}
